Parameters in all cases: scale not given: direction of the effect not stated beside the values
Assay [1] deals with Protein translocase subunit SecA (Escherichia coli (strain K12)) (UniProt P10408). Briefly: Assay to Identify E. coli SecA ATPase Inhibitors. It is filed as functional. As to conditions: 30 µM.
In assay [2] the target is T1, Ubiquitin-activating enzyme e1, putative (Leishmania donovani (strain BPK282A1)) (UniProt E9BSI1).
T1 sequence (whole entry): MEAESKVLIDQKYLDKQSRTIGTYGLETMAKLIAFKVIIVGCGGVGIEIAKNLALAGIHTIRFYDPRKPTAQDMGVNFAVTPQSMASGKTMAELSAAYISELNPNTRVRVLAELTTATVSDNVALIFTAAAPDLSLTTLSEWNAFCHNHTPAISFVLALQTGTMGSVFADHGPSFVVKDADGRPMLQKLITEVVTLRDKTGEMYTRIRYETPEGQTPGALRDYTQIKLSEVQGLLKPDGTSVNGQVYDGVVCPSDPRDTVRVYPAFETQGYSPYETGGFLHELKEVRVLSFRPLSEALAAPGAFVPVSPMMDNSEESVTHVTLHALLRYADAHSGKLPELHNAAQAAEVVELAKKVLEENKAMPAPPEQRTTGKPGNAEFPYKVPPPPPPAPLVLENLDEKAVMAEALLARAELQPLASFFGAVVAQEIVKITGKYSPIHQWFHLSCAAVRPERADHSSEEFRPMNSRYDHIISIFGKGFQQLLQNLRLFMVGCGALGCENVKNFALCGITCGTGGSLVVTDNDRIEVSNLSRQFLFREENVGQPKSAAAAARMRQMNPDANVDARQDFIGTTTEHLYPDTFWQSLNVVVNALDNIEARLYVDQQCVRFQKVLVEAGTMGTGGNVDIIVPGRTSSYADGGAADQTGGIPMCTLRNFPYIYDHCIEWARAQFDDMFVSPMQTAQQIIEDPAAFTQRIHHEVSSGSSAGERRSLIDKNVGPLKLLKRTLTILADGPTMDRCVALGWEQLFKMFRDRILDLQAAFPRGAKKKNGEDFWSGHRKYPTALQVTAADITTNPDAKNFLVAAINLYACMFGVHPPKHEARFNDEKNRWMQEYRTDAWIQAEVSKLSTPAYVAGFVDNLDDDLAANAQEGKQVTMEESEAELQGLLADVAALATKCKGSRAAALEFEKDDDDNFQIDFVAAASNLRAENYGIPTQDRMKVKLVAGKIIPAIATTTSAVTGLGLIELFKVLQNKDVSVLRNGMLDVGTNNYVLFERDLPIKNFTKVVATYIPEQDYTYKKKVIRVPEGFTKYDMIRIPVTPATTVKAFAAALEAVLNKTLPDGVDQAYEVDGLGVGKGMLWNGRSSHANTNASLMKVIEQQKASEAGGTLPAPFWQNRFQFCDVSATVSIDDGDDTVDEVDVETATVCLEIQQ
The assay is described as follows: Leishmania donovani Ubiquitin Activating Enzyme (LdE1). It is filed as functional. As to conditions: 30 µM.

Assay [3] concerns the target AMP-activated protein kinase, AMPK (Homo sapiens) (UniProt P54646+O43741+P54619+Q9UGJ0+Q9Y478+Q13131+Q9UGI9). The assay is described as follows: AMP-dependent Kinase enzyme assay. An in vitro enzyme assay that detects ADP turnover that is directly proportional to AMPK activity. This uses naive AMPK that is activated during the assay with MK-8722. It is filed as functional. As to conditions: 30 µM.

The target of assay [4] is Sialic acid-binding Ig-like lectin 9 (Homo sapiens) (UniProt Q9Y336). The assay is described as follows: Hs-Siglec9 ALPHAscreen SOP 20170721. As to conditions: 10 µM. On the technique in general: Bead proximity is the source of the signal in Alpha formats.
Sequence of Sialic acid-binding Ig-like lectin 9 (Homo sapiens) (Q9Y336 whole entry): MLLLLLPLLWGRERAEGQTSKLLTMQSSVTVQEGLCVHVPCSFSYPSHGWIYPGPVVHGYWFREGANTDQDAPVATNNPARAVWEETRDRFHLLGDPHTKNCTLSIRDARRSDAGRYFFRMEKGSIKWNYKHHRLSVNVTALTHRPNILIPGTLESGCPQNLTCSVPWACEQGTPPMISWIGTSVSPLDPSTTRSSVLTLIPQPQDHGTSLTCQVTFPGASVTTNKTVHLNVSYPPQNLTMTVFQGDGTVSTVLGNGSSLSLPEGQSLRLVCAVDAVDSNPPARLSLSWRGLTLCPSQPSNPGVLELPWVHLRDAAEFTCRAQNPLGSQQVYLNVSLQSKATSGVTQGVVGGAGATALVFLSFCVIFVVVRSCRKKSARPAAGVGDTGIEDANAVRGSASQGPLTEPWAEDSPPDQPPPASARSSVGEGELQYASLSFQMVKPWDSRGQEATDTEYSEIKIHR
The subject of another assay is Trypanosoma cruzi. The assay is described as follows: Trypanosoma cruzi phosphomannomutase and mannose-1-phosphate guanylyltransferase assay. The assay is classed as functional. The conditions noted are these: 10 µM.
In assay [5] the target is T2, Arginase-2, mitochondrial (Homo sapiens) (UniProt P78540).
T2 sequence (whole entry): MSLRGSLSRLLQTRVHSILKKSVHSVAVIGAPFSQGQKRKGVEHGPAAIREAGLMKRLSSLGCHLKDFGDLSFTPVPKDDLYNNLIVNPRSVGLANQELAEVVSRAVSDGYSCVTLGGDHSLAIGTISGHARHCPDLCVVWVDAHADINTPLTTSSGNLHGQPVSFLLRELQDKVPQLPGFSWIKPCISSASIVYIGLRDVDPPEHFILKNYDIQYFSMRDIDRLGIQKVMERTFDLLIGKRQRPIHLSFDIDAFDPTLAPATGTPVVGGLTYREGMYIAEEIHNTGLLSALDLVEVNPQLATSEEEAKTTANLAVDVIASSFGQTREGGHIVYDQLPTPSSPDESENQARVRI
The assay is described as follows: in vitro enzyme assay to detect the production of urea directly proportional to the activity of Arginase II. Note: in the data most compounds retested in dose-response had high values. The assay is classed as functional. As to conditions: 33.3 µM.

Assay [6] concerns the target T3, Proteasome subunit beta (Trypanosoma cruzi) (UniProt O96673).
T3 sequence (whole entry): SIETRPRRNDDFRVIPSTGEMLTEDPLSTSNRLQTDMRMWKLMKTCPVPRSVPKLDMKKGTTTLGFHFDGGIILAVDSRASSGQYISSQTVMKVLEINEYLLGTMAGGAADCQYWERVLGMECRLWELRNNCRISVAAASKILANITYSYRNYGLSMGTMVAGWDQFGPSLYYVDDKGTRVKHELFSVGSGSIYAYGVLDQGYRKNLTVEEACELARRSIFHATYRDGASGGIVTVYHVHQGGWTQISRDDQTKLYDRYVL
The assay is described as follows: Trypanosoma cruzi proteasome chymotrypsin-like activity (TcProtChymo) assay. Note: in the data most compounds retested in dose-response had high values. The assay is classed as functional. As to conditions: 9.37 µM.

Another assay is filed under the species Homo sapiens. Briefly: To identify inhibition of the IFN signalling (Jak-Stat) pathway via expression of an eGFP reporter gene under the control of an IFN-stimulated response element (ISRE) containing MxA promoter. It is filed as functional. As to conditions: 30 µM.
Assay [7] deals with T4, Tyrosyl-tRNA synthetase, putative (Trypanosoma cruzi (strain CL Brener)) (UniProt Q4DSP6).
T4 sequence (whole entry): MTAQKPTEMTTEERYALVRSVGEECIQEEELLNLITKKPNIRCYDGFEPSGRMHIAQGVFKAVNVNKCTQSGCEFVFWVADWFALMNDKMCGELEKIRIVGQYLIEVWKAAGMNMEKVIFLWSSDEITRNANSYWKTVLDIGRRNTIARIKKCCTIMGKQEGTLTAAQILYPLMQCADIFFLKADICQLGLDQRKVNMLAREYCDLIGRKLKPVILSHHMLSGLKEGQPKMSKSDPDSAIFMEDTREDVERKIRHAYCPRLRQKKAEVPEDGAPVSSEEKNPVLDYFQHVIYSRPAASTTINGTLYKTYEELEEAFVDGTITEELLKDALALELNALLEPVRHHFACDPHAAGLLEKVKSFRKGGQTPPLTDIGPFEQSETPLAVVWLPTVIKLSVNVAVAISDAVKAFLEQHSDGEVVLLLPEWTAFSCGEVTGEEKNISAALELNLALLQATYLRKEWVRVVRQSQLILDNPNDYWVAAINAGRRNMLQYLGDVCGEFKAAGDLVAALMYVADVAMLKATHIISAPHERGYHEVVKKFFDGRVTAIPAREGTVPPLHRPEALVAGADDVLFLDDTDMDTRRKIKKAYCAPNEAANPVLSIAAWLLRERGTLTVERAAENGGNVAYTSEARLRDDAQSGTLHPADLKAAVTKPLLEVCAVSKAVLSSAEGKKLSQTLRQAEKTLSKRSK
The assay is described as follows: Trypanosoma cruzi tyrosyl tRNA synthetase (TcYRS) _High Tyrosine SOP. Note: in the data most compounds retested in dose-response had high values. The conditions noted are these: 30 µM. The assay is classed as functional.

The target of assay [8] is T4, Tyrosyl-tRNA synthetase, putative (Trypanosoma cruzi (strain CL Brener)). The assay is described as follows: Trypanosoma cruzi tyrosyl tRNA synthetase (TcYRS) SOP. It is filed as functional. The conditions noted are these: 30 µM.
For assay [9], the target named is Chromo domain-containing protein 1 (Saccharomyces cerevisiae (strain ATCC 204508 / S288c) (Baker's yeast)) (UniProt P32657). Briefly: ScCHD-1 Enzyme Inhibition Assay. Note: in the data most compounds retested in dose-response had high values. The conditions noted are these: 30 µM. The assay is classed as functional.
Sequence of Chromo domain-containing protein 1 (Saccharomyces cerevisiae (strain ATCC 204508 / S288c) (Baker's yeast)) (P32657 whole entry, the tested form may be a part): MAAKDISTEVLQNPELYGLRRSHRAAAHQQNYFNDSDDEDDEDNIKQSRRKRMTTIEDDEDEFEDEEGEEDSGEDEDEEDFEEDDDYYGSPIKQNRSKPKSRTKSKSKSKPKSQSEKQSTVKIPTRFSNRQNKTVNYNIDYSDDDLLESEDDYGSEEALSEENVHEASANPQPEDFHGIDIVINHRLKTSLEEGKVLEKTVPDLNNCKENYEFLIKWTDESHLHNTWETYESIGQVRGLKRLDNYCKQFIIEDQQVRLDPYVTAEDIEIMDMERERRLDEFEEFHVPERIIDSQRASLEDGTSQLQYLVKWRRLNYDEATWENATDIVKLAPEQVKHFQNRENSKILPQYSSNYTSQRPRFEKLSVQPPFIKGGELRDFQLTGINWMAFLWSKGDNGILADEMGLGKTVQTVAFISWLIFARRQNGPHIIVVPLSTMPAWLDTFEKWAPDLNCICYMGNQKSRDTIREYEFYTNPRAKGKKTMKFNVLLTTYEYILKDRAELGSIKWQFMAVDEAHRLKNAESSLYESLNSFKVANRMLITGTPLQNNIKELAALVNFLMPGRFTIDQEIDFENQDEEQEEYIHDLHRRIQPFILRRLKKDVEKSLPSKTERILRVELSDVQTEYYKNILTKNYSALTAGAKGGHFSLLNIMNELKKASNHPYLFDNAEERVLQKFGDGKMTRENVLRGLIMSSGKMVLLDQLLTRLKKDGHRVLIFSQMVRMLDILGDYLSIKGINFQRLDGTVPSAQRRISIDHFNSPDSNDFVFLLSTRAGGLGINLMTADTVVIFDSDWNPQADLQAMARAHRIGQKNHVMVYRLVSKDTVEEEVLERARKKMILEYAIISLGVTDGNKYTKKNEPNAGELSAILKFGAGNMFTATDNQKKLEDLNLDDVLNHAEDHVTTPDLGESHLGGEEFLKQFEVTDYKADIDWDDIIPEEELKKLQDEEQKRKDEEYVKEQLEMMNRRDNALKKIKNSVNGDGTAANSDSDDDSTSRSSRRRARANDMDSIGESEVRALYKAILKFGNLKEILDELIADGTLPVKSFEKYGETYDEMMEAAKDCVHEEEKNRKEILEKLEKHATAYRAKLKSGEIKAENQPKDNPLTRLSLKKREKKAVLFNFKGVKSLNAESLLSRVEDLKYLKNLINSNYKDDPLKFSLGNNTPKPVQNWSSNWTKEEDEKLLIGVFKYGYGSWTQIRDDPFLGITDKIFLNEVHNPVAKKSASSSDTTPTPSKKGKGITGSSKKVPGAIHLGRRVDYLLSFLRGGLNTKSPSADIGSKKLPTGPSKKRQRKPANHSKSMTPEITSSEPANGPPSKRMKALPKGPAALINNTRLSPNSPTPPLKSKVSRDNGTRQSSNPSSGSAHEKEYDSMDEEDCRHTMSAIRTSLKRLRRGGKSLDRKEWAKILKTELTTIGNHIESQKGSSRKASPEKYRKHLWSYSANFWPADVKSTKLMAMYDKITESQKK

In ChEMBL document CHEMBL3988442, “University of Dundee, Small-Polar-MMV Screening Library” (2021) one finds Percent Effect data, which are given here for ten compounds.

Each structure is given as a SMILES string. For some assays here: Potency and affinity values are given separately.

Sequence of Protein translocase subunit SecA (Escherichia coli (strain K12)) (P10408 whole entry): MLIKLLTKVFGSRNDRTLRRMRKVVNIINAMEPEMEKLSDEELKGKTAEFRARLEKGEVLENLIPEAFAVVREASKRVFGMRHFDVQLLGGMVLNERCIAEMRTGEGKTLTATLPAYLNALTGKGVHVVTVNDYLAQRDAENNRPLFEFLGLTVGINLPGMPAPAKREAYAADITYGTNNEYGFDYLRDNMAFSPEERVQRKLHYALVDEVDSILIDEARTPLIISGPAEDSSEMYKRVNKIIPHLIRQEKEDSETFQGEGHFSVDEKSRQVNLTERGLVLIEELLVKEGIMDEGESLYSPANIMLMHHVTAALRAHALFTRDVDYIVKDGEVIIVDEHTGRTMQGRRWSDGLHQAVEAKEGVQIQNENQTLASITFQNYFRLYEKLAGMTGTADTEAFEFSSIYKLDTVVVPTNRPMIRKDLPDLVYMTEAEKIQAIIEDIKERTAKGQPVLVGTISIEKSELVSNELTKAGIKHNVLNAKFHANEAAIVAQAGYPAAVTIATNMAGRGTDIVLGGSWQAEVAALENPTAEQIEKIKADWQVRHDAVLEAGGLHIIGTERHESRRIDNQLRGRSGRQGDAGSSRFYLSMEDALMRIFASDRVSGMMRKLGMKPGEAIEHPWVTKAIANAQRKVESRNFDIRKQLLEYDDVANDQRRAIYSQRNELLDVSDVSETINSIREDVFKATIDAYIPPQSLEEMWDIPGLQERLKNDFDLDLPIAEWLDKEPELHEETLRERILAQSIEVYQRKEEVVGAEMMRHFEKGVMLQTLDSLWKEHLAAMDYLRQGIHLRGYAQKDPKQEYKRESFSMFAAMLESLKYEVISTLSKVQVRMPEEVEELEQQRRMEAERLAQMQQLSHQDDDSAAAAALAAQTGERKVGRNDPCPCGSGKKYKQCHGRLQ

Regarding `O=C(CSc1nc2c(cnn2CCO)c(=O)[nH]1)N1CCCCCC1`, the Percent Effect in assay [1] was 1.99%; in [2] it was 8.22%; in assay [3] it was -8.26%; in assay [4], 4.22%; with Trypanosoma cruzi, -3.33%; in assay [5] it was 3.18%. Besides, the Percent Effect is 11.4% in [6]; 14.3% in the assay listed under Homo sapiens; 4.3% in assay [7]; 10% in [8]; -2.48% in [9].
With `Cc1nc(Nc2ncccn2)cc(C2CCCN2C2CCOCC2)n1` (stereo not given), the Percent Effect in assay [1] is -5.08%; in assay [2], 6.76%; in assay [3], 3.91%; in assay [4], 3.68%; with Trypanosoma cruzi, 0.593%; in [5], -3.48%. Moreover, the Percent Effect is -1.72% in [6]; 13.7% in the assay filed under Homo sapiens; 9.68% in [7]; 11.7% in [8]; -3.64% in [9].
As for `CC(=O)NCCNC(=O)N(C)Cc1ccc2c(c1)OCCO2`, the Percent Effect in assay [1] is -3.01%; in assay [2] it was 0%; in assay [3], -0.74%; in assay [4], -6.13%; in the assay on Trypanosoma cruzi, -4.92%; in [5] it was 6.1%. The Percent Effect in assay [6] is 1.79%; in the assay listed under Homo sapiens it was 7.44%; in [7] it was 4.95%; in assay [8] it was 13.4%; in [9], -1.92%.
For `Cc1ccc(CN2CCN(CC3CC3)[C@@H]3CS(=O)(=O)C[C@@H]32)cc1C`, the Percent Effect is -7.02% in [1]; 5.33% in assay [2]; -1.63% in assay [3]; 3.97% in assay [4]; -7.11% in the assay with Trypanosoma cruzi; 2.08% in assay [5]. Moreover, the Percent Effect in assay [6] was 15.5%; in the assay filed under Homo sapiens, 2.7%; in [7], -2.73%; in assay [8] it was 8.64%; in [9] it was -5.38%.
Consider `O=C(Cn1c(=O)n(Cc2ccco2)c2ncccc21)Nc1ccccn1`, for which the Percent Effect in assay [1] is -8.13%; in [2], 1.35%; in [3], 4.77%; in [4], 2.6%; with Trypanosoma cruzi, -6.13%; in assay [5], -4.41%. For the same compound, the Percent Effect in [6] is 9.2%; in the assay filed under Homo sapiens it was 3.38%; in assay [7], 5.38%; in [8], 1.3%; in assay [9], -0.416%.
As for `CCN(CCC(F)(F)F)C(=O)Nc1cccc(N2CCOCC2)c1`, the Percent Effect is -2.27% in assay [1]; 5.41% in assay [2]; -8.53% in assay [3]; 14.9% in [4]; 2.12% in the assay on Trypanosoma cruzi; -2.38% in assay [5]. For the same compound, the Percent Effect in [6] was 5.52%; in the assay filed under Homo sapiens, 16.4%; in assay [7], 2.65%; in [8], 7.32%; in [9], -3.36%.
Regarding `CC(C)CC(=O)N1CCN(C(=O)N(C)C)CC2(CC(=O)N(C)C2)C1` (stereo not given), the Percent Effect was -2.6% in [1]; -27% in [2]; 0.411% in assay [3]; -1.03% in assay [4]; 6.25% with Trypanosoma cruzi; -2.5% in assay [5]. Besides, the Percent Effect was -1.61% in assay [6]; -26.2% in the assay listed under Homo sapiens; 2.97% in [7]; -3.66% in assay [8]; -3.69% in assay [9].
Consider `COc1ncccc1C(=O)NCC(C)Oc1cccnc1` (stereo not given), for which the Percent Effect in assay [1] was -3.65%; in assay [2] it was 5.41%; in [3], 1.52%; in [4], 2.58%; in the assay with Trypanosoma cruzi, 0.386%; in assay [5], 1.91%. Besides, the Percent Effect was 4.83% in assay [6]; -3.73% in the assay listed under Homo sapiens; 6.88% in [7]; 12.2% in assay [8]; -3.26% in assay [9].
For the compound `O=C(C1=CC2(CCNCC2)c2ccccc21)N1CCCC1`, the Percent Effect in assay [1] was -0.609%; in assay [2], 2.67%; in [3], 6.96%; in [4] it was -3.45%; in the assay with Trypanosoma cruzi, -7.53%; in assay [5], -56.1%. The Percent Effect in assay [6] is 7.52%; in the assay filed under Homo sapiens it was -19.8%; in assay [7] it was -3.12%; in assay [8] it was 2.5%; in assay [9], -6.64%.
Regarding `O=S(=O)(N(Cc1ccccn1)C1CC1)N1CCCC1c1ccco1` (stereo not given), the Percent Effect in [1] was -4.42%; in [2] it was 16.2%; in assay [3], 0.691%; in assay [4] it was 9.84%; with Trypanosoma cruzi, 5.66%; in assay [5] it was -2.77%. In addition, the Percent Effect in assay [6] is 0.359%; in the assay listed under Homo sapiens, 5.33%; in [7] it was 3.96%; in assay [8] it was 18.3%; in assay [9], -5.26%.
